# High-throughput results deposited in PubChem by National Center for Advancing Translational Sciences (NCATS).
# Sampled rows, rich in hits. Any-hit rate of the full collection: about 3.2%.
# ClpP mod: qHTS Assay for Activators of ClpP; ATP-dependent Clp protease proteolytic subunit (Bacillus subtilis (strain 168)), P80244; purified B. subtilis ClpP, FRET peptide cleavage, 20 min; Potency, µM (top dose mostly 57.5 µM), for the others: at the highest dose activity change, negative = active; 340,000 tested, 1.9% active; active = well fitted falling curve with a large enough effect; inconclusive = small, poorly fitted or top-dose-only effect; inactive = no such curve, though single readings can be large or run the other way; note: the source files actives as falling curves though it sought activators and does not explain the sign; nearly all actives have a fitted effect of over 65% in size
# Target sequence (P80244 whole entry, looked up): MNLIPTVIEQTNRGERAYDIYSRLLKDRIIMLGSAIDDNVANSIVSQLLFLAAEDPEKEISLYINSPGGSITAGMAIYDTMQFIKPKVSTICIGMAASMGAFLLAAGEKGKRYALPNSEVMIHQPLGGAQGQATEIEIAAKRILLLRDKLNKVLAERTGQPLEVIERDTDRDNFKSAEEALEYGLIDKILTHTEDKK
#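 Buffer: 100 mM Tris/HCl pH8, 100 mM KCl, 0.05% low protease BSA, 2.5% glycerol, 0.01% Tween-20. ClpP 10 microg/mL final; 20 min RT; delta FRET normalized to ADEP and DMSO controls.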
# GLP1R inv ag: inverse agonists of human GLP-1 receptor; P43220; HEK293 GLP-1R CRE-luciferase, luminescence, 24 h; GLP-1R form is constitutively active; Potency, µM (highest dose often 38.3 µM), inactives show top-dose activity change, negative = inhibition, usual class: inhibitors; 410,000 tested, 1.6% active; AID 624417; note: % is set by controls: 0 for no effect and ±100 for the full control effect; nearly all actives have a fitted effect of over 55% in size
# Target sequence (P43220 whole entry, looked up): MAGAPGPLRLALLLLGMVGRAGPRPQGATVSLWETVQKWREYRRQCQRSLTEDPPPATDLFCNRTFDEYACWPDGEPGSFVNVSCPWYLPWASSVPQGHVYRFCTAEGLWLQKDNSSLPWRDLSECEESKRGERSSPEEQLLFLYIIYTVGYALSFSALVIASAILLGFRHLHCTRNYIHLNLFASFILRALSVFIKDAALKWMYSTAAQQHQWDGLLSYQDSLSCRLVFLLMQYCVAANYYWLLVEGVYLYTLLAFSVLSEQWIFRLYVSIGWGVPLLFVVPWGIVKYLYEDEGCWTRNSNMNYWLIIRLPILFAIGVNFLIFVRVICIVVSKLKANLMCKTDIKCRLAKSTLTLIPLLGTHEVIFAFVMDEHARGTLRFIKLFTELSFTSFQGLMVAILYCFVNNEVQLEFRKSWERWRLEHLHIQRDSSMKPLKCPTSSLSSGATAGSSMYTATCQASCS
#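 HEK293 cells stably co-expressing a cAMP-responsive luciferase reporter and constitutively active GLP-1R were seeded, incubated 12 h, then exposed to compounds for 24 h at 37 C. Luminescence was read 12 min after detection reagent; inverse agonists lower signal.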
# GLP-1R agonist: activates the human GLP-1 receptor; 380,000 tested, 0.007% active; P43220; HEK293 GLP-1R CRE-luciferase, luminescence, 4-6 h; cells express a hypersensitive GLP-1R form; Potency, µM (doses to about 45.6 µM), for the others: top-dose activation, actives largely listed as activators; note: % of control where 0% means no effect
# GLP1R cytotox: cytotoxicity in counter-screen for GLP-1R inverse agonists | AID 624418 | HEK293 cAMP-luciferase reporter cells, luminescence, 24 h | 410,000 tested, 0.13% active | Potency, µM (top dose mostly 38.3 µM), without a hit: at the top dose activity change, negative = inhibition, most hits filed as inhibitors;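 note: loss of luciferase light is scored as toxicity; % is set by controls: 0 for no effect and ±100 for the full control effect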
#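 To flag toxic compounds, the library was rerun on cells for 24 hr at 37 deg C and 5% CO2. Viability-linked luminescence was captured 12 min after adding luciferase detection reagent.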
# * = called active by the depositor; ? = inconclusive; nt = not tested or not shown; [ ] = another dose, or the depositor's remark. Unless noted, calls come from the whole dose curve; as a rule, active = well fitted curve in the direction sought with a large enough effect; inconclusive = small, poorly fitted or top-dose-only effect, or another doubt; inactive = no such curve, though single readings can be large; an effect the other way counts as inactive or inconclusive. Potency is the fitted concentration of half-maximal effect.
SMILES,ClpP mod,GLP1R inv ag,GLP-1R agonist,GLP1R cytotox
CC1=NN(C(=O)c2csc(C(C)C)c2)C(O)(C(F)(F)F)C1 (centres undefined),2%,1.3µM*,2%,?
CCCCn1c(N)c(N(CCC(C)C)C(=O)c2[nH]c(C)c(C(=O)OCC)c2C)c(=O)[nH]c1=O,18µM*,12%,-2%,-10%
COC(=O)CSc1nnc2n(-c3ccccc3)c(=O)c3c4c(sc3n12)COC(C(C)C)C4 (centres undefined),-2%,-1%,9%,-4%
CCN(CC)C(=O)C1=C(C)N(Cc2ccc(C(C)(C)C)cc2)C(=O)C(CC(=O)NC(c2ccccc2)c2ccccc2)C1 (centres undefined),-2%,7.9µM*,6%,-24%
c1ccc(-c2csc3ncnc(-n4cnc5ccccc54)c23)cc1,?,-35%,6%,-17%
Cc1ccc2nc(SCC(=O)N3CCCC3)nc(=O)n2c1,25µM*,1%,-6%,9%
CC(C)n1c(=N)c(C(=O)NCc2cccnc2)cc2c(=O)n3ccccc3nc21,4%,1%,nt,82%
CC(C)(C)OC(=O)N1CCC(c2c(C(=O)NCCN3CCC(Cc4ccccc4)CC3)cnn2-c2cccc(Cl)c2)CC1,-2%,?,nt,-14%
COc1ccc2[nH]c(=O)c(CN(C(=O)NC3CCCCC3)C3CCCC3)cc2c1,34%,68%,11%,0%
O=[N+]([O-])c1cc(C=Nc2ccc3ccccc3c2)ccc1Br,28µM*,-6%,1%,1%
COc1cc(NC(=O)c2ccc(-c3nc(COc4ccccc4)c(C)o3)cc2)cc(OC)c1,?,?,nt,-13%
Cc1cccc2c(=O)n3c(cc12)-c1[nH]c2ccccc2c1CC3,14µM*,-18%,-1%,126%
O=C(c1ccc(Cl)cc1)c1c[nH]c(C(=O)NNc2ccccc2)c1,nt,2µM*,2%,?
CC(=O)Nc1sc2c(c1CN1CCN(c3ccc(F)cc3)CC1)CCCC2,1%,7.1µM*,-3%,-1%
COc1ccc(C(=O)NCCc2csc(-c3ccc(Cl)cc3)n2)c(OC)c1,-19%,?,nt,-8%
COC(c1ccccc1)c1nnc(CCC(=O)N(C)CCOc2ccccc2)o1 (centres undefined),nt,?,6%,11%
COC(=O)c1oc2ccccc2c1N,25µM*,31%,1%,10%
CCOc1cc(/C=N\Nc2nc(Nc3ccccc3)nc(N3CCOCC3)n2)ccc1OC(=O)c1ccco1,-13%,7.1µM*,-9%,8%
Cc1ccc(S(=O)(=O)NCCc2csc(-c3cccc(F)c3)n2)cc1,-19%,-27%,nt,0%
COCCNC(=O)C(=O)N/N=C(\C)CC(=O)Nc1ccc(Cl)cc1Cl,28µM*,?,-33%,-15%
O=c1[nH]c2cc3c(cc2cc1C(c1nnnn1Cc1ccccc1)N1CCN2CCCC2C1)OCCO3 (centres undefined),25µM*,44%,3%,2%
O=C(Nc1ccc(-c2nc3ccccc3o2)cc1)c1ccc(N2C(=O)C3C4C=CC(C4)C3C2=O)cc1 (centres undefined),3.2µM*,8%,-1%,2%
O=c1[nH]c(SCc2c(F)cccc2Cl)nc2c1CCCC2,-4%,18%,nt,5%
CC(C)[C@@H](NC(=O)OC(C)(C)C)c1cc(C(=O)c2c(-c3ccccc3)[nH]c3ccccc23)c(N)s1,-28%,7.1µM*,nt,-19%
CCOC(=O)C1=C(CNCCc2ccc(Cl)cc2)NC(=O)NC1c1ccc2c(c1)OCO2 (centres undefined),-3%,6.3µM*,4%,-22%
SMILES,ClpP mod,GLP1R inv ag,GLP-1R agonist,GLP1R cytotox
CCOc1ccccc1NC(=O)C1=C(C)Nc2ncnn2C1c1sccc1C (centres undefined),0%,-6%,6%,3%
Cc1ccc(-c2cccc(C3CC=CC4C3C(=O)N(Cc3ccccc3)C4c3cc(C)ccc3F)c2)cc1 (centres undefined),-2%,4.5µM*,-4%,-20%
COc1cccc(N(CC(=O)NCCN2CCOCC2)S(=O)(=O)c2ccccc2)c1,18µM*,-11%,-8%,14%
CN1C(=O)NC(c2ccccc2)C2=C1CN(c1cccc(C(F)(F)F)c1)C2=O (centres undefined),40µM*,?,5%,-20%
COc1ccc(CN2CCC[C@]3(N[C@H](c4ccc(C(F)(F)F)cc4)[C@@H]4C(=O)N(Cc5ccccc5)C(=O)[C@@H]43)C2=O)cc1,-2%,8.9µM*,-2%,-3%
CC1(C)Cc2c(C#N)c(SCCOc3ccccc3)nc(N3CCOCC3)c2CO1,?,13µM*,2%,-21%
Cc1nc(N2CCOCC2)c2c(C(=O)N3CCN(c4ccc(Cl)cc4)CC3)c(C)oc2n1,0%,-9%,nt,0%
CCOC(=O)CCSCC(=O)N1N=C(c2cccs2)CC1c1ccc(C)cc1 (centres undefined),28µM*,?,13%,-14%
Cc1ccc(C)c(NC(=O)CSc2nc(=O)n(CCN3CCOCC3)c3c2CCC3)c1,-5%,-1%,nt,2%
CCOC(=O)c1c(NC(=O)c2ccn(CC)n2)sc2c1CCCC2,25µM*,-29%,13%,1%
C=CCOC(=O)C1=C(C)NC(C)=C(C(=O)OCC=C)C1c1ccco1,?,11µM*,-1%,7%
O=C(Cn1c(=O)n(Cc2ccc(F)cc2)c(=O)c2sc3ccccc3c21)NCc1ccccc1,0%,1%,-1%,6%
CCC(=O)Nc1c(-c2ccc(OC)cc2)c(=O)c2ccccc2n1C,35µM*,1%,-1%,-17%
CCN(CC)c1ccc(C2C(C(=O)OCCOC)=C(C)NC3=C2C(=O)CC(C)(C)C3)cc1 (centres undefined),28µM*,-30%,11%,-4%
Cc1cc(C)cc(-n2ncc3c2CCCC3NC(=O)c2cc(C)[nH]n2)c1 (centres undefined),-3%,?,1%,18%
O=C(Nc1nc2ccccc2n1CCN1CCOCC1)c1ccc(Cn2cc([N+](=O)[O-])cn2)o1,0%,21%,-1%,-27%
COc1ccc(OCC(=O)OC2CCN(C)CC2)cc1,16µM*,2%,0%,-3%
CCSc1cc(N2CCCC2)nc(-c2ccc(C)cc2)n1,-7%,18%,0%,1%
COc1ccc(NC(=O)CSc2nc3c([nH]c4ccccc43)c(=O)n2-c2ccccc2)c(OC)c1,?,1%,nt,-2%
COc1ccc(C[C@@H]2OC3(C=CC(=O)C=C3)O[C@H]2Cc2ccc(OC)cc2)cc1,-2%,?,-12%,4.5µM*
CC(=O)Nc1ccc(Nc2ccc3cc(S(=O)(=O)N4CCCCC4)ccc3n2)cc1,-14%,-9%,nt,-18%
Cc1cccc(-n2c(=O)c3c(c4cc(C)ccc4n3C)n(C)c2=O)c1,4%,15%,-4%,1%
CCOC(=O)C1CCN(CC(=O)N2CCCc3c2c(=O)oc2ccc(OCc4ccccc4)cc32)CC1,-11%,-19%,nt,1%
O=C(Cc1ccc(F)cc1)NC1CC(=O)N(c2ccc3c(c2)OCCO3)C1 (centres undefined),-1%,-7%,0%,8%
CC(=O)c1cccc(NC(=S)NC(=O)c2cccc(C)c2)c1,16µM*,0%,9%,-13%
Cc1ccc(CNC(=O)c2ccc3c(c2)NC(=O)C(CS(=O)(=O)Cc2cccc(C)c2)N3)cc1 (centres undefined),?,8%,nt,1%
CCN1CSC(=S)N(Cc2ccccc2)C1,nt,?,-1%,?
Cc1ccc(-c2csc3ncnc(-n4cnc5ccccc54)c23)cc1,28µM*,?,17%,-11%
N#C/C(=C\c1cccs1)c1nc2ccccc2[nH]1,-2%,2%,1%,-1%
COc1ccc(-c2cc(C(F)(F)F)nc(N3CCCCC3)n2)cc1OC,35µM*,13%,0%,8%
